In PubChem BioAssay (NCI):
This is part of a sample that, as a whole, favours compounds with a hit. Of some 79,000 tested, about 15% had one in any assay. Values without a mark were called inactive. Activity calls are given as the source filed them. Rule as the data show it: active = growth inhibition above about 70%; inactive = the rest.

Assay: NCI Yeast Anticancer Drug Screen. Data for the bub3 strain (AID 167)
Settings: S. cerevisiae bub3 mutant strain, at 50.0 µM (retest, dose inferred, filed as 5.0), active compounds read high
Procedure, shortened: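 Yeast carrying a defined mutation is treated with each compound, and growth is compared with that of vehicle-exposed cells to give inhibition.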

Row | Structure (SMILES) | growth inhibition
1 | COC(=O)C1C(c2ccccc2)=N[C@@H](c2ccccc2)[C@H]1C(=O)OC (stereo not given in full) | 32%
2 | CCCCCCCCCC(C)CC(=O)NCCCN(C)CCCCN(C)C (stereo not given) (tested in a mixture with another compound) | 86% (active)
3 | Cc1ccc(N=C2SC(=S)N(CCC[N+](C)(C)C)C2=Nc2ccc(C)cc2)cc1 | 99% (active)
4 | N#CSc1ccc(O)c2ccccc12 | 96% (active)
5 | CCCCCC1OC(CCCCC)OC(CCCCC)O1 (stereo not given) | 20%
6 | ClC1(c2ccccc2)c2ccccc2-c2ccccc21 | 98% (active)
7 | CCN(CC)c1ccc(NC(CC(O)c2ccccc2)c2ccccc2)cc1 (stereo not given) | 2%
8 | CCCCCCC[n+]1ccc(C(=O)c2ccccc2)cc1 | 99% (active)
9 | O=c1[nH][nH]c(=O)c2c1nc(SCc1ccccc1)n2Cc1ccccc1 | -4%
10 | CCOC(=O)C(NNc1ccccc1)C(c1ccccc1)[P+](c1ccccc1)(c1ccccc1)c1ccccc1 (stereo not given) | 99% (active)
11 | CC(C)/C=C1\CCC(CN2CCOCC2)C1=O (stereo not given) | 62%
12 | CCc1cc2nc3c(=O)[nH]c(=O)nc-3n(CCN(CCO)CCO)c2cc1CC | -7%
13 | c1ccc2c(c1)OCC(CN1CCN(CC3COc4ccccc4O3)CC1)O2 (stereo not given) | 60%
14 | CNC(C)C(=O)c1ccc2ccc3ccccc3c2c1 (stereo not given) | 24%
15 | O=[N+]([O-])c1ccc(N=C(Cl)C(Cl)(c2ccccc2)c2ccccc2)cc1 | 96% (active)
16 | O=[N+]([O-])c1ccc2c(c1)Cc1cc(Cl)ccc1-2 | 7%
17 | CCCCCCOC(=O)Nc1ccc(S(=O)(=O)N2CCCCC2)cc1 | 41%
18 | CCCCCCCCCCCOc1cccc(N2C(N)=NC(N)=NC2(C)C)c1 | 96% (active)
19 | O=Nc1c(NO)c2ccccc2c2ccccc12 | 95% (active)
20 | CCCCCCCCCCCCCCCCOS(=O)(=O)O | 100% (active)

Row | Structure (SMILES) | growth inhibition
21 | CCCCCCCCCCCCCCCCCC[N+](C)(C)Cc1ccc(C[N+](C)(C)CCCCCCCCCCCCCCCCCC)cc1 | 11%
22 | NNc1ccc2ccccc2n1 | 99% (active)
23 | Cc1cc(NC(=S)SCc2ccc(F)cc2)c([N+](=O)[O-])cc1C | 92% (active)
24 | COC(=O)/C(=C\c1cn(C(C)=O)c2ccccc12)P(=O)(OC)OC | 73% (active)
25 | O=C(Nc1ccccc1)c1ccccc1O | 92% (active)
26 | CC(=O)c1c2c(cc3c1CC1(Cc4ccccc4C1=O)C3)CCC2 (stereo not given) | 89% (active)
27 | CC(=O)c1c(-c2ccco2)c(C#N)c(=S)n(C2OC(CO)C(O)C(O)C2O)c1-c1ccccc1 (stereo not given) | 20%
28 | CC1(C)OC2C(CO)OC(n3ncc(=S)[nH]c3=O)C2O1 (stereo not given) | 15%
29 | C=C(C)C1CC/C(C)=C/CCC2(C)OC2CC/C(CO)=C\C1O (stereo not given) | 94% (active)
30 | CC(C)CCSc1ncnc2nc[nH]c12 | 8%
31 | COC(=O)C1(Cc2ccc3c(c2)CCC3)Cc2ccc3c(c2C1O)CCC3 (stereo not given) | 95% (active)
32 | Nc1ccc(C(=O)NN2C(=O)C(Cl)C2c2cc(Br)cc(Br)c2O)cc1 (stereo not given) | 54%
33 | COc1ccc(SC2=C(N(C)C(C)=O)C(=O)c3ccccc3C2=O)cc1 | 99% (active)
34 | O=[N+]([O-])c1ccc(N/N=C/CCCCCCCCCCBr)c([N+](=O)[O-])c1 | 1%
35 | O=C(c1ccccc1)c1cccc2ccccc12 | 27%
36 | O=S1(=O)CCc2ccccc2C(Br)C1Br (stereo not given) | 99% (active)
37 | CC(/C=N/NS(=O)(=O)c1ccc(C)cc1)=C(c1ccccc1)c1ccccc1 | 93% (active)
38 | Cc1cc(CC(O)(C(F)(F)F)C(F)(F)F)cc(CC(O)(C(F)(F)F)C(F)(F)F)n1 | 99% (active)
39 | O=S(=O)(c1cc(Cl)c(Cl)cc1Cl)N(CCCCCN(S(=O)(=O)c1cc(Cl)c(Cl)cc1Cl)S(=O)(=O)c1cc(Cl)c(Cl)cc1Cl)S(=O)(=O)c1cc(Cl)c(Cl)cc1Cl | 4%
40 | O=c1cc(-c2ccccc2)oc2ccc(-c3ccc4oc(-c5ccccc5)cc(=O)c4c3)cc12 | 89% (active)

Same assay, conditions: S. cerevisiae bub3 mutant strain, at 50.0 µM, active compounds read high

Row | Structure (SMILES) | growth inhibition
41 | COC(=O)C1C(c2ccccc2)=N[C@@H](c2ccccc2)[C@H]1C(=O)OC (stereo not given in full) | 3.55%
42 | CCCCCCCCCC(C)CC(=O)NCCCN(C)CCCCN(C)C (stereo not given) (tested in a mixture with another compound) | 90.2% (active)
43 | Cc1ccc(N=C2SC(=S)N(CCC[N+](C)(C)C)C2=Nc2ccc(C)cc2)cc1 | 99.4% (active)
44 | N#CSc1ccc(O)c2ccccc12 | 90.3% (active)
45 | CCCCCC1OC(CCCCC)OC(CCCCC)O1 (stereo not given) | -13.9%
46 | ClC1(c2ccccc2)c2ccccc2-c2ccccc21 | 95.8% (active)
47 | CCN(CC)c1ccc(NC(CC(O)c2ccccc2)c2ccccc2)cc1 (stereo not given) | 21.1%
48 | CCCCCCC[n+]1ccc(C(=O)c2ccccc2)cc1 | 99.3% (active)
49 | O=c1[nH][nH]c(=O)c2c1nc(SCc1ccccc1)n2Cc1ccccc1 | 2.3%
50 | CCOC(=O)C(NNc1ccccc1)C(c1ccccc1)[P+](c1ccccc1)(c1ccccc1)c1ccccc1 (stereo not given) | 99.4% (active)
51 | CC(C)/C=C1\CCC(CN2CCOCC2)C1=O (stereo not given) | 30.6%
52 | CCc1cc2nc3c(=O)[nH]c(=O)nc-3n(CCN(CCO)CCO)c2cc1CC | 18.1%
53 | c1ccc2c(c1)OCC(CN1CCN(CC3COc4ccccc4O3)CC1)O2 (stereo not given) | 67.9%
54 | CNC(C)C(=O)c1ccc2ccc3ccccc3c2c1 (stereo not given) | 67.8%
55 | O=[N+]([O-])c1ccc(N=C(Cl)C(Cl)(c2ccccc2)c2ccccc2)cc1 | 95.2% (active)
56 | O=[N+]([O-])c1ccc2c(c1)Cc1cc(Cl)ccc1-2 | -14.3%
57 | CCCCCCOC(=O)Nc1ccc(S(=O)(=O)N2CCCCC2)cc1 | 73.8% (active)
58 | CCCCCCCCCCCOc1cccc(N2C(N)=NC(N)=NC2(C)C)c1 | 99.1% (active)
59 | O=Nc1c(NO)c2ccccc2c2ccccc12 | 98.2% (active)
60 | CCCCCCCCCCCCCCCCOS(=O)(=O)O | 98.8% (active)

Row | Structure (SMILES) | growth inhibition
61 | CCCCCCCCCCCCCCCCCC[N+](C)(C)Cc1ccc(C[N+](C)(C)CCCCCCCCCCCCCCCCCC)cc1 | 5.05%
62 | NNc1ccc2ccccc2n1 | 93.2% (active)
63 | Cc1cc(NC(=S)SCc2ccc(F)cc2)c([N+](=O)[O-])cc1C | 99% (active)
64 | COC(=O)/C(=C\c1cn(C(C)=O)c2ccccc12)P(=O)(OC)OC | 78.5% (active)
65 | O=C(Nc1ccccc1)c1ccccc1O | 86% (active)
66 | CC(=O)c1c2c(cc3c1CC1(Cc4ccccc4C1=O)C3)CCC2 (stereo not given) | 63.8%
67 | CC(=O)c1c(-c2ccco2)c(C#N)c(=S)n(C2OC(CO)C(O)C(O)C2O)c1-c1ccccc1 (stereo not given) | 50.8%
68 | CC1(C)OC2C(CO)OC(n3ncc(=S)[nH]c3=O)C2O1 (stereo not given) | 71% (active)
69 | C=C(C)C1CC/C(C)=C/CCC2(C)OC2CC/C(CO)=C\C1O (stereo not given) | 91.8% (active)
70 | CC(C)CCSc1ncnc2nc[nH]c12 | 73.5% (active)
71 | COC(=O)C1(Cc2ccc3c(c2)CCC3)Cc2ccc3c(c2C1O)CCC3 (stereo not given) | 93.7% (active)
72 | Nc1ccc(C(=O)NN2C(=O)C(Cl)C2c2cc(Br)cc(Br)c2O)cc1 (stereo not given) | 98.2% (active)
73 | COc1ccc(SC2=C(N(C)C(C)=O)C(=O)c3ccccc3C2=O)cc1 | 99.6% (active)
74 | O=[N+]([O-])c1ccc(N/N=C/CCCCCCCCCCBr)c([N+](=O)[O-])c1 | 50.3%
75 | O=C(c1ccccc1)c1cccc2ccccc12 | 49.7%
76 | O=S1(=O)CCc2ccccc2C(Br)C1Br (stereo not given) | 98.2% (active)
77 | CC(/C=N/NS(=O)(=O)c1ccc(C)cc1)=C(c1ccccc1)c1ccccc1 | 70.4% (active)
78 | Cc1cc(CC(O)(C(F)(F)F)C(F)(F)F)cc(CC(O)(C(F)(F)F)C(F)(F)F)n1 | 99.2% (active)
79 | O=S(=O)(c1cc(Cl)c(Cl)cc1Cl)N(CCCCCN(S(=O)(=O)c1cc(Cl)c(Cl)cc1Cl)S(=O)(=O)c1cc(Cl)c(Cl)cc1Cl)S(=O)(=O)c1cc(Cl)c(Cl)cc1Cl | 98.9% (active)
80 | O=c1cc(-c2ccccc2)oc2ccc(-c3ccc4oc(-c5ccccc5)cc(=O)c4c3)cc12 | 59%
